Results on four compounds are retold here after PubChem BioAssay AID1347137 (National Center for Advancing Translational Sciences (NCATS), 2019).

The other results are listed elsewhere or left out. Results filed as inconclusive are left out. The source made the active and inactive calls. Calls come from the whole dose curve; as a rule, active = well fitted inhibition curve with a large enough effect; inconclusive = small, poorly fitted or top-dose-only effect; inactive = no such curve, though single readings can be large or run the other way.

A short description of this assay: qHTS of pediatric cancer cell lines to identify multiple opportunities for drug repurposing: Orthogonal 3D viability screen for Daoy cells. To be noted: Daoy 3D spheroid viability, PI/Hoechst imaging, 72 h; series mostly up to 30.7 µM. The source says: Drug repurposing or repositioning has been offered as a strategy for drug development in oncology programs. This approach has special potential for childhood cancers and other rare or orphan diseases, where the expected return on new drug development has been a disincentive to pharmaceuticals. […] In this project we exploit the poly-pharmacology of drugs to discover new indications via phenotypic screening of a panel of 19 well-characterized cell lines derived from solid tumors seen in children and adolescents. The goal is to identify approved drugs with previously unrecognized anticancer properties that has the potential to reveal new mechanisms and biological processes involved in carcinogenesis or drug resistance. We employed a titration-based paradigm (quantitative high-throughput screening or qHTS), where all compounds were tested at multiple concentrations for their effect on cell viability. Concentration-response curves (CRCs) were derived directly from the primary screen, and both potency and efficacy values were used to identify compounds with robust bioactivity profiles. […] These two assays will be use to validate active compounds and assess the correlation of compound's potency in 2D vs 3D cultures on selected cell lines. Assay Submitter: Nathalia J. Martinez, National Center for Advancing Translational Sciences, National Institutes of Health, Rockville, MD, USA; email: natalia.martinez@nih.gov Shen, M et al. Quantitative high-throughput phenotypic screening of pediatric cancer cell lines identifies multiple opportunities for drug repurposing. Oncotarget 2017 Dec 19;9(4):4758-4772. PMID 29435139.
The cells were obtained from University of North Carolina (UNC), Pediatric Preclinical Testing Program (PPT), and Coriell Institute (CI). qHTS viability in 3D culture: Cells were assayed in phenol red-free growth media at a density of 1,000 cells/well, with the exception of Daoy, and SH-N-SH which were assayed at 1,500 cells/ well. Thirty muL of cells were dispensed into 384-well, ULA, round bottom plates (Corning) using a Multidrop dispenser. […] Spheroid viability was first determined by high-content imaging using Hoechst 33342 and Propidium Iodide (PI, ThermoFisher Scientific), followed by addition of CellTiter-Glo 3D (Promega). […] Plates were incubated for 30 min at RT on a VWR microplate shaker (300 rpm) and analyzed for luminescence intensity using a ViewLux High-throughput CCD imager equipped with clear filters. […] The data were exported to Excel, and the average fluorescent intensities were used to calculate the ratio of PI over Hoechst, which was used to quantify viability. […]
For orientation: Quantitative high-throughput screening tests each substance at several concentrations.
Regarding `CC[C@H]1CN2CCc3cc(OC)c(OC)cc3[C@@H]2C[C@@H]1C[C@H]1NCCc2cc(OC)c(OC)cc21`, the Potency was 406 nM (active).
For `C=C1C(=CC=C2CCC[C@]3(C)[C@@H]([C@H](C)C=C[C@H](C)C(C)C)CC[C@@H]23)C[C@@H](O)C[C@@H]1O`, the Potency entry was “inactive”.
As to `CC1(C)O[C@@H]2C[C@@H]3[C@H]4C[C@@H](F)C5=CC(=O)C=C[C@]5(C)[C@@]4(F)[C@@H](O)C[C@]3(C)[C@]2(C(=O)CO)O1`, the Potency is 3620 nM (active).
The figure for `CC(NCc1ccc2c(c1)nc(NC(=O)c1ccc(-c3cn[nH]c3)s1)n2CC(C)(C)O)C(C)(C)C` (centres undefined) is 511 nM (active).
